KKLEB cytotox – cytotoxicity in KKLEB CF airway cells, primary screen, cytotoxicity control for CF NF-kB inhibitor project, cell-based, uHTS, fluorescence assay plates | KKLEB CF airway cells viability, ATPlite luminescence, overnight; active compounds read low; cells stimulated with P. aeruginosa culture filtrate | activity change (cytotoxicity), % at 5 µM | hit rate 0.36% among 360,000;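 active = corrected activity change at or below -50% at 5 µM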
CF NFkB block – inhibitors of PAF-induced NF-kB signaling, primary screen, cell-based, GFP fluorescence, uHTS | KKLEB NF-kB-GFP reporter, GFP fluorescence overnight | inhibition, % at 5 µM | hit rate 0.86% among 360,000;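 active = at least 50% inhibition at 5 µM, scaled per plate between neutral and stimulator controls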;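 also: PAF is a Pseudomonas aeruginosa culture filtrate used as stimulus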
Shn3 3UTR inh – reduction of Shn3 3'UTR firefly luciferase signal, primary screen, Schnurri-3 inhibitor project, cell-based, Clone20 osteoblasts, set 2. AID 588674, 2011. Clone20 osteoblast Shn3 3'UTR firefly luciferase, 24 h. hit rate 0.52% among 360,000. inhibition, % at 12.5 µM;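 active = mean inhibition of at least 75% with every replicate also reaching 75%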
TRPM1 prom inh – inhibitors of MITF-dependent TRPM1 promoter reporter, primary screen, cell-based, SK-MEL-5, single point, luciferase. SK-MEL-5 TRPM1 promoter luciferase, 24 h. inhibition, % at 12.5 µM. hit rate 0.83% among 330,000. AID 488899, 2010;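 active = mean inhibition across replicates of 60% or more, whatever share of single replicates reaches that level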
Peg3 prom inh – Peg3 promoter-driven luciferase inhibitors, primary screen, cell-based, HeLa, luciferase luminescence; inhibition, % at 20 µM; hit rate 1.7% among 360,000; HeLa PEG-Prom luciferase reporter, overnight;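 active = inhibition of at least 50% at 20 µM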
EBV LMP1 NFkB – EBV LMP1-driven NF-kappaB luciferase reporter inhibitors, primary screen, cell-based, luminescence, single point | LMP1-induced NF-kappaB luciferase reporter cells | inhibition, % at 12.5 µM | hit rate 0.69% among 350,000; in the data active = inhibition above about 41%
Each line names hits and unclear results; the compound was inactive in the other large screens; ! = not active in a repeat. Most compounds without a hit are left out; they make up all but 2.9% or so of the library.

CC[N+](C)(C)Cc1ccccc1Br	EBV LMP1 NFkB 82.9
O=C(CCCN1C(=O)S/C(=C\c2ccccc2)C1=O)NNC(=O)c1ccccc1O	TRPM1 prom inh 71, EBV LMP1 NFkB inconclusive
CC(=O)OCC(=O)C1(O)CCC2C3CC(F)C4=CC(=O)CCC4(C)C3C(O)CC21C (centres undefined)	CF NFkB block 76.4
NC(=O)c1ccccc1N/C=C/C(=O)c1cccs1	EBV LMP1 NFkB 53
CC1=C(C)CC(C(=O)N2CCN(Cc3ccccc3)CC2)C(C(=O)O)C1 (centres undefined)	EBV LMP1 NFkB 65
O=C(C(=O)c1cc(Br)ccc1O)c1cc(Br)ccc1O	CF NFkB block 60
OC[C@@H]1CN(CCN2CCOCC2)C[C@H](n2cnc3c(N4CCCC4)ncnc32)O1	none (no result: TRPM1 prom inh, EBV LMP1 NFkB)
CN(CC(=O)Nc1ccc(F)c(F)c1F)C(=O)CCN1C(=O)C2CC=CCC2C1=O (centres undefined)	none (no result: TRPM1 prom inh)
CC(=O)Nc1ccc(NC(=O)CS(=O)(=O)Cc2ccccc2)cc1	none
CC(NC(=O)OC(C)(C)C)C(=O)Oc1cc2oc(=O)cc(-c3ccccc3)c2cc1Cl (centres undefined)	CF NFkB block 82
NC(=O)c1cccc(Nc2nc(C(N)COCc3ccccc3)cs2)n1 (centres undefined)	none (no result: TRPM1 prom inh, EBV LMP1 NFkB)
CCCCNc1c(-c2ccc(OC)c(SC3CCCCC3)c2)nc2ccc(Cl)cn12	none
CCc1nnc(NC(=O)c2nc(S(=O)(=O)Cc3ccccc3)ncc2Cl)s1	KKLEB cytotox -94, CF NFkB block 90, Shn3 3UTR inh 98, TRPM1 prom inh 80, Peg3 prom inh 104
O=C(N/N=C/c1cc(Br)cc(Br)c1O)c1cccc(S(=O)(=O)N2CCOCC2)c1	Peg3 prom inh 55
COc1cc(NCCCn2cnc3c(OCc4ccccc4)ncnc32)cc(OC)c1OC	none
COc1ccc2nc(C)cc(Sc3nc4ccccc4s3)c2c1	CF NFkB block 64.2, Peg3 prom inh 67.3
N#C/C(=C\c1ccc([N+](=O)[O-])cc1)c1ccccn1	none
O=[N+]([O-])c1ccc(CSc2ccc(S(=O)(=O)N3CCCCCC3)cn2)cc1	none
COc1cc([N+](=O)[O-])ccc1N/C=C/C(=O)c1cccs1	KKLEB cytotox -58
O=[N+]([O-])c1ccc(Sc2cc[n+]([O-])c3ccccc23)c([N+](=O)[O-])c1	TRPM1 prom inh 90
COC(=O)C1=C(C(=O)OC)[C@@H]2N(C)c3ccccc3[C@@]23C[C@@H](C(=O)OC)N(C(=O)c2cccs2)C3=N1	none
COc1ccc(-c2cc3c(nn2)-c2ccccc2C3=O)cc1	KKLEB cytotox -50.1, TRPM1 prom inh 72.4, Peg3 prom inh 80.5, EBV LMP1 NFkB 51.6
O=C(NCc1ccc2c(c1)OCO2)c1ccccc1Cl	none
CC(C)(C)n1nnnc1C(c1ccc(F)cc1)N(Cc1ccc(F)cc1)Cc1ccco1 (centres undefined)	none
COc1ccc(CN(C)C(=O)c2cccc(S(=O)(=O)N3CCCc4ccccc43)c2)c(OC)c1OC	none
Cc1ccsc1CN(C)CC(=O)N(C)CC(=O)Nc1c(Cl)cccc1Cl	none (no result: TRPM1 prom inh)
Cc1ccc(C)c(NC(=O)CN(C)C(=O)c2cccc(S(=O)(=O)N3CCN(Cc4ccccc4)CC3)c2)c1	Shn3 3UTR inh 86.9
CC(=O)c1cccc(NC(=O)C2Cc3c(-c4ccc(Cl)cc4)ccnc3O2)c1 (centres undefined)	none (no result: TRPM1 prom inh, EBV LMP1 NFkB)
CCOc1ccc(/C=C2\CCC(C3CCCC3)C2=O)cc1OC (centres undefined)	none
CC(C)C[C@H](NC(=O)/C=C/[C@H]1O[C@@H](n2ccc(=O)[nH]c2=O)[C@H](O)[C@@H]1O)C(=O)O	none (no result: TRPM1 prom inh, EBV LMP1 NFkB)
CCCC(=O)N1CCN(c2ccc(NC(=O)c3cc4ccccc4o3)cc2Cl)CC1	Shn3 3UTR inh 91, TRPM1 prom inh inconclusive, Peg3 prom inh 104
